# PubChem BioAssay (NCATS)
# Inconclusive results are not listed. A number with no mark means an inactive call. Calls follow the shape of the dose curve; as a rule, active = well fitted curve in the direction sought with a large enough effect; inconclusive = small, poorly fitted or top-dose-only effect, or another doubt; inactive = no such curve, though single readings can be large; an effect the other way counts as inactive or inconclusive.
# Assay: qHTS of pediatric cancer cell lines to identify multiple opportunities for drug repurposing: Primary screen for control Hh wild type fibroblast cells (AID 1347106);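 also: a drop in luminescence marks cytotoxicity and a rise apparent proliferation; nearly all actives have a fitted effect of over 55% in size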
# Conditions: Hh wild-type fibroblast viability, CellTiter-Glo luminescence, 48 h; series mostly up to 46 µM; activity change, negative = cytotoxic: at the top concentration
# Summary of the method: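 Viability after 48 h compound treatment at 37C, 500-1,000 cells/well, read as ATP luminescence with CellTiter-Glo. Primary screens used 11-point (MIPE, 0.78 nM-46 µM) or 8-point (NPC, 0.59 nM-46 µM) final concentrations; follow-up screens used 11-point dilutions.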
# % is scaled to controls: 0 for no effect and ±100 for the full control effect.
row,SMILES,"activity change, negative = cytotoxic"
1,CCN(CC)C(=O)Nc1ccc(OCC(O)CNC(C)(C)C)c(C(C)=O)c1 (stereo not drawn),6.96%
2,CC(C)(O)c1ccccc1CC[C@@H](SCC1(CC(=O)O)CC1)c1cccc(/C=C/c2ccc3ccc(Cl)cc3n2)c1,9.15%
3,Cc1cc2c(cc1S(N)(=O)=O)S(=O)(=O)CCC2,8.71%
4,NC(N)=NCCC[C@H](N)C(=O)O,15% [at 4.84 µM]
5,CC(C)(C)C(=O)C(Oc1ccc(Cl)cc1)n1ccnc1 (stereo not drawn),16.9%
6,O=C(O)c1ccccc1-c1ccc(C(F)(F)F)cc1,3.24%
7,CC(=O)Oc1c(C)c(C)c2c(c1C)CC[C@@](C)(CCC[C@H](C)CCC[C@H](C)CCCC(C)C)O2,-4.38%
8,Cc1c(Cl)cccc1Nc1ccccc1C(=O)O,-7.14%
9,CCOc1ccc2ccccc2c1C(=O)N[C@@H]1C(=O)N2[C@@H]1SC(C)(C)[C@@H]2C(=O)O,10.5%
10,CCCCCCCCCCCCCCCC(=O)NCCO,2.6%
11,Cc1ccc(C(C)C)cc2c(C)ccc1-2,3.44%
12,O=C1O[C@H](CO)[C@@H](O)[C@H](O)[C@H]1O,-5.07%
13,CC(=O)Oc1ccc(C2(c3ccc(OC(C)=O)cc3)C(=O)Nc3ccccc32)cc1,-17.4%
14,COc1ccc2cc1Oc1cc3c(cc1OC)CC[N+](C)(C)[C@H]3Cc1ccc(cc1)Oc1c(OC)c(OC)cc3c1[C@@H](C2)[N+](C)(C)CC3,4.79%
15,CC1=C(CC(=O)O)c2cc(F)ccc2/C1=C\c1ccc(S(C)(=O)=O)cc1,9.21%
16,C#CCN(C)Cc1ccccc1,-3.14%
17,Cc1ncc([N+](=O)[O-])n1CC(O)CCl (stereo not drawn),9.38%
18,C[C@@H](O)[C@H](N)C(=O)O,-3.68% [at 16.1 µM]
19,Nc1nc2c(ncn2CCC(CO)CO)c(=O)[nH]1,-2%
20,CCOc1nc2cccc(C(=O)O)c2n1Cc1ccc(-c2ccccc2-c2nn[nH]n2)cc1,-8.76%

row,SMILES,"activity change, negative = cytotoxic"
1,CC1(C)OC(=O)NC1=O,2.82%
2,CCCOC(=O)c1ccccc1,5.6%
3,COc1cc(C)c(Cc2cnc(N)nc2N)cc1OC,13.1%
4,CC(=O)CCC(=O)O,7.78%
5,[O-][n+]1cccc(CO)c1,10%
6,Oc1cn2c(n1)Nc1ccc(Cl)c(Cl)c1C2,1.41% [at 16.1 µM]
7,C[C@@H]1CN(c2c(F)c(F)c3c(=O)c(C(=O)O)cn(C4CC4)c3c2F)C[C@H](C)N1,5.71% [at 16.1 µM]
8,CC1=C(CC(=O)O)c2cc(F)ccc2/C1=C\c1ccc(S(C)=O)cc1 (stereo not drawn),0.895%
9,NC1CCN(c2cccc(Cl)n2)CC1,14.6%
10,COc1ccc2c(c1)C(=O)N(CCc1ccc(S(=O)(=O)NC(=O)NC3CCCCC3)cc1)C(=O)C2(C)C,-7.89%
11,Oc1cccc(O)c1,7.63%
12,CC(COc1ccccc1)NC(C)C(O)c1ccc(O)cc1 (stereo not drawn),11%
13,CC1(C)S[C@@H]2[C@H](NC(=O)Cc3ccccc3)C(=O)N2[C@H]1C(=O)O (tested in a mixture with another compound),11.3%
14,CCC(=O)Nc1ccc(O)cc1,1.72%
15,CC[C@@]1(c2ccccc2)NC(=O)N(C)C1=O,9.89%
16,Cn1c(=O)c2c(ncn2CC2OCCO2)n(C)c1=O,-0.469%
17,C[C@@H]1CCN(C(=O)[C@H](CCCN=C(N)N)NS(=O)(=O)c2cccc3c2NC[C@H](C)C3)[C@@H](C(=O)O)C1,6.53%
18,Cc1ncc(COP(=O)(O)O)c(C=O)c1O,-1.58%
19,C[C@@H]1CC[C@@]2(OC1)O[C@H]1C[C@H]3[C@@H]4CC[C@H]5C[C@@H](O)CC[C@]5(C)[C@H]4CC(=O)[C@]3(C)[C@H]1[C@@H]2C,6.44% [at 4.84 µM]

# Assay: qHTS of pediatric cancer cell lines to identify multiple opportunities for drug repurposing: Primary screen for Rh30 cells (AID 1347107); also: nearly all actives have a fitted effect of over 75% in size
# Conditions: Rh30 rhabdomyosarcoma viability, CellTiter-Glo luminescence, 48 h; series mostly up to 46 µM; activity change, negative = cytotoxic: at the top concentration
# Summary of the method: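 Cells (500-1,000/well) rested 5 h, then received compounds for 48 h; metabolically active cells were measured by CellTiter-Glo luminescence. Final concentrations spanned up to 46 µM (MIPE, 11-point) or 0.59 nM-46 µM (NPC, 8-point) in primary screens, 11-point in follow-ups.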
row,SMILES,"activity change, negative = cytotoxic"
1,CCN(CC)C(=O)Nc1ccc(OCC(O)CNC(C)(C)C)c(C(C)=O)c1 (stereo not drawn),24.6%
2,CC(C)(O)c1ccccc1CC[C@@H](SCC1(CC(=O)O)CC1)c1cccc(/C=C/c2ccc3ccc(Cl)cc3n2)c1,25.8%
3,Cc1cc2c(cc1S(N)(=O)=O)S(=O)(=O)CCC2,20.4%
4,NC(N)=NCCC[C@H](N)C(=O)O,18% [at 4.84 µM]
5,CC(C)(C)C(=O)C(Oc1ccc(Cl)cc1)n1ccnc1 (stereo not drawn),-6.15%
6,O=C(O)c1ccccc1-c1ccc(C(F)(F)F)cc1,20.8%
7,CC(=O)Oc1c(C)c(C)c2c(c1C)CC[C@@](C)(CCC[C@H](C)CCC[C@H](C)CCCC(C)C)O2,4.09%
8,Cc1c(Cl)cccc1Nc1ccccc1C(=O)O,5.8%
9,CCOc1ccc2ccccc2c1C(=O)N[C@@H]1C(=O)N2[C@@H]1SC(C)(C)[C@@H]2C(=O)O,24.7%
10,CCCCCCCCCCCCCCCC(=O)NCCO,-5.62%
11,Cc1ccc(C(C)C)cc2c(C)ccc1-2,24.8%
12,O=C1O[C@H](CO)[C@@H](O)[C@H](O)[C@H]1O,10.6%
13,CC(=O)Oc1ccc(C2(c3ccc(OC(C)=O)cc3)C(=O)Nc3ccccc32)cc1,-7.19%
14,COc1ccc2cc1Oc1cc3c(cc1OC)CC[N+](C)(C)[C@H]3Cc1ccc(cc1)Oc1c(OC)c(OC)cc3c1[C@@H](C2)[N+](C)(C)CC3,13.7%
15,CC1=C(CC(=O)O)c2cc(F)ccc2/C1=C\c1ccc(S(C)(=O)=O)cc1,-2%
16,C#CCN(C)Cc1ccccc1,23%
17,Cc1ncc([N+](=O)[O-])n1CC(O)CCl (stereo not drawn),14.2%
18,C[C@@H](O)[C@H](N)C(=O)O,17.3% [at 16.1 µM]
19,Nc1nc2c(ncn2CCC(CO)CO)c(=O)[nH]1,12.5%
20,CCOc1nc2cccc(C(=O)O)c2n1Cc1ccc(-c2ccccc2-c2nn[nH]n2)cc1,1.81%

row,SMILES,"activity change, negative = cytotoxic"
1,CC1(C)OC(=O)NC1=O,18.9%
2,CCCOC(=O)c1ccccc1,21.5%
3,COc1cc(C)c(Cc2cnc(N)nc2N)cc1OC,16.9%
4,CC(=O)CCC(=O)O,25.2%
5,[O-][n+]1cccc(CO)c1,20.2%
6,Oc1cn2c(n1)Nc1ccc(Cl)c(Cl)c1C2,33% [at 16.1 µM]
7,C[C@@H]1CN(c2c(F)c(F)c3c(=O)c(C(=O)O)cn(C4CC4)c3c2F)C[C@H](C)N1,31.2% [at 16.1 µM]
8,CC1=C(CC(=O)O)c2cc(F)ccc2/C1=C\c1ccc(S(C)=O)cc1 (stereo not drawn),13%
9,NC1CCN(c2cccc(Cl)n2)CC1,16.9%
10,COc1ccc2c(c1)C(=O)N(CCc1ccc(S(=O)(=O)NC(=O)NC3CCCCC3)cc1)C(=O)C2(C)C,-1.98%
11,Oc1cccc(O)c1,20.4%
12,CC(COc1ccccc1)NC(C)C(O)c1ccc(O)cc1 (stereo not drawn),23.1%
13,CC1(C)S[C@@H]2[C@H](NC(=O)Cc3ccccc3)C(=O)N2[C@H]1C(=O)O (tested in a mixture with another compound),14.3%
14,CCC(=O)Nc1ccc(O)cc1,13%
15,CC[C@@]1(c2ccccc2)NC(=O)N(C)C1=O,17.8%
16,Cn1c(=O)c2c(ncn2CC2OCCO2)n(C)c1=O,29.4%
17,C[C@@H]1CCN(C(=O)[C@H](CCCN=C(N)N)NS(=O)(=O)c2cccc3c2NC[C@H](C)C3)[C@@H](C(=O)O)C1,9.35%
18,Cc1ncc(COP(=O)(O)O)c(C=O)c1O,12.8%
19,C[C@@H]1CC[C@@]2(OC1)O[C@H]1C[C@H]3[C@@H]4CC[C@H]5C[C@@H](O)CC[C@]5(C)[C@H]4CC(=O)[C@]3(C)[C@H]1[C@@H]2C,18.9% [at 4.84 µM]
